Test results: ChEMBL document CHEMBL1857833, “Screening and optimization of specific chemical series against human African Trypanosomiasis (HAT)”
About 390 (8.9%) of roughly 4,400 compounds showed an effect of 50% or more. The sample holds strong results, similar compounds and a random draw of the others, so the mix is not that of the screen.

These compounds were tested on Trypanosoma brucei (assay: DNDI: Inhibition of Human African Trypanosomiasis, SBRI 427, in vitro at 2 ug.mL-1).
Type: functional

| SMILES | % inhibition [%] |
| --- | --- |
| COc1ccc(-c2nc(CNC3CCCC(C)C3C)co2)cc1 (centres undefined) | 2 |
| CCOc1ccccc1-c1nc(CN(C)CC(C)C)co1 | 3 |
| CCOc1ccc(-c2nc(CN3CCN(c4cccc(Cl)c4)CC3)co2)cc1 | -2 |
| CCCCCCC(C)NCc1coc(-c2ccccc2Br)n1 (centres undefined) | 28 |
| O/N=C(\NCc1cccnc1)c1ccc(Oc2ccc3oc4ccccc4c3c2)nc1 | 84 |
| Cc1cc(C)cc(Oc2ccc(/C(=N/O)Nc3ccccc3)cn2)c1 | 0 |
| O/N=C(\NCC1CCCCC1)c1ccc(Oc2ccc(Cl)cc2)nc1 | 93 |
| CCOC(=O)C1CCCCN1Cc1coc(-c2ccc(O)cc2)n1 (centres undefined) | -1 |
| CCN(CC)CCCNCc1coc(-c2ccc(F)cc2)n1 | -8 |
| Cc1cc(C)cc(Oc2ccc(/C(=N/O)NCC3CC3)cn2)c1 | 99 |
| Cc1ccc(/C(=N/O)NCc2cccs2)c(Oc2cc(Cl)ccc2Cl)n1 | 16 |
| Cc1ccccc1-c1nc(CNC(C)C2CCCCC2)co1 (centres undefined) | 23 |
| CC1CC(C)CN(/C(=N\O)c2ccnc(Oc3ccc(F)c(F)c3)c2)C1 (centres undefined) | 5 |
| O/N=C(\NCC1CCCCC1)c1ccc(Oc2ccc(-n3ccnc3)cc2)nc1 | 78 |
| Cc1cc(Oc2ccc(/C(=N/O)NCc3cc(F)cc(F)c3)cn2)cc(C(C)C)c1 | 17 |
| Cc1cccc(N2CCN(Cc3coc(-c4ccccc4F)n3)CC2C)c1 (centres undefined) | -21 |
| CCC(CC)N/C(=N\O)c1ccc(C)nc1Oc1cc(C)cc(C(C)C)c1 | 15 |
| CCOc1ccc(Oc2cc(/C(=N/O)NC3CCc4ccccc43)ccn2)cc1 (centres undefined) | 29 |
| O/N=C(\NCC1CCCCC1)c1ccc(Oc2cccc3ccccc23)nc1 | 24 |
| CC(C)COc1ncccc1/C(=N/O)N1CCC2CCCCC2C1 (centres undefined) | -17 |
| Cc1cc(Oc2ccc(/C(=N/O)NCc3cc(F)ccc3F)cn2)cc(C(C)C)c1 | -14 |
| CSc1ccc(Oc2nc(C)ccc2/C(=N/O)NCc2ccccc2C)cc1 | 7 |

| SMILES | % inhibition [%] |
| --- | --- |
| CCN(CCC#N)Cc1coc(-c2ccc(Cl)cc2Cl)n1 | 8 |
| Cc1cc(C)cc(CN/C(=N\O)c2cccnc2OCC(C)C)c1 | 92 |
| CCOc1ccc(-c2nc(CNCc3ccc(OC)cc3OC)co2)cc1 | -17 |
| Cc1ccc(/C(=N/O)Nc2ccc(C(C)C)cc2)c(Oc2cc(Cl)ccc2Cl)n1 | 14 |
| COc1cc(-c2nc(CNCC(c3ccccc3)c3ccccc3)co2)cc(OC)c1OC | 22 |
| Cc1ccc(/C(=N/O)N2CCC(N(C)C)C2)c(Oc2cccc(F)c2)n1 (centres undefined) | 6 |
| O/N=C(/c1ccc(Oc2cccc3c2CCCC3)nc1)N1CCN(c2ccccc2)CC1 | 9 |
| Cc1cc(C)cc(Oc2ccc(/C(=N/O)NC3CCCCC3)cn2)c1 | 99 |
| CCOc1ccc(-c2nc(CN(CC)C(C)(C)C)co2)cc1 | 6 |
| CCOc1ccccc1-c1nc(CNC(C)C2CCCCC2)co1 (centres undefined) | 98 |
| Cc1cc(C)cc(Oc2ccc(/C(=N/O)NC3CCC(C)CC3)cn2)c1 (centres undefined) | 82 |
| COCCN/C(=N\O)c1ccc(C)nc1Oc1ccc(SC)c(C)c1 | 98 |
| Cc1ccc([C@@H](C)NCc2coc(-c3ccc(OC(F)(F)F)cc3)n2)cc1 | -17 |
| CCOc1ccccc1N(Cc1ccccc1)Cc1coc(-c2cccc(F)c2)n1 | 1 |
| Cc1nccn1/C(=N\O)c1ccc(Oc2ccc(Cl)cc2)nc1 | 5 |
| O/N=C(\NCc1ccncc1)c1ccnc(Oc2ccc(Cl)cc2)c1 | 20 |
| Cc1cc(C)cc(CN/C(=N\O)c2ccc(Oc3ccc4oc5ccccc5c4c3)nc2)c1 | 32 |
| Cc1ccc(Oc2ncccc2/C(=N/O)NCc2cccs2)c2c1CCC2 | 99 |
| c1ccc(CN2CCN(Cc3coc(-c4cccc5ccccc45)n3)CC2)cc1 | 18 |
| CCc1ccc(Oc2ncccc2/C(=N/O)NCc2cccnc2)cc1 | 3 |
| Cc1cccc(Oc2nc(C)ccc2/C(=N/O)NC2CCCC2)c1 | 11 |
| CCc1nc(C)cn1Cc1coc(-c2cccc(OC)c2)n1 | -9 |

| SMILES | % inhibition [%] |
| --- | --- |
| COc1cccc(-c2nc(CN3CCN(c4ccccn4)CC3)co2)c1 | -9 |
| N#CCCN(Cc1coc(-c2ccc(F)cc2)n1)c1ccccc1 | -10 |
| Cc1ccc(/C(=N/O)N2CCC=N2)c(Oc2cccc(F)c2)n1 | 21 |
| O/N=C(\NCc1ccccc1)c1ccc(Oc2c(F)c(F)cc(F)c2F)nc1 | 30 |
| COc1ccccc1CN/C(=N\O)c1ccc(C)nc1Oc1ccc(Cl)cc1 | 3 |
| Cc1cccc(Oc2nc(C)ccc2/C(=N/O)NC2CCCCC2)c1 | 98 |
| Cc1ccc(Oc2nc(C)ccc2/C(N)=N/O)c(C)c1 | 11 |
| Cc1ccc(Oc2nc(C)ccc2/C(=N/O)N2CCN(C)CC2)cc1 | 19 |
| COc1ccc(CN/C(=N\O)c2ccc(C)nc2Oc2ccc(F)cc2)cc1 | 30 |
| CCOc1ccccc1-c1nc(CN(CCC#N)C2CCCCC2)co1 | -4 |
| CC(NCc1coc(-c2ccc(C(F)(F)F)cc2)n1)C1CCCCC1 (centres undefined) | 7 |
| Cc1ccc(/C(=N/O)N2C(C)C=CC2C)c(Oc2ccc(F)c(Cl)c2)n1 (centres undefined) | 8 |
| CCc1ccc(Oc2ccc(/C(=N/O)NCC3CC3)cn2)cc1 | 99 |
| O/N=C(\NCc1ccccn1)c1cccnc1Oc1ccc2oc3ccccc3c2c1 | 7 |
| COc1cccc(-c2nc(Cn3ccnc3C(C)C)co2)c1 | 5 |
| CC(NCc1coc(-c2ccc(Br)cc2)n1)C1CCCCC1 (centres undefined) | 36 |
| COCC(C)N/C(=N\O)c1ccnc(Oc2ccc(SC)cc2)c1 (centres undefined) | 86 |
| Cc1ccc(/C(=N/O)NCC(C)C)c(Oc2cccc(C(C)C)c2)n1 | 3 |
| O/N=C(\NCc1cccnc1)c1cccnc1Oc1ccc(F)cc1Cl | 14 |
| CCN(CCC#N)Cc1coc(-c2cc(OC)c(OC)c(OC)c2)n1 | -11 |
| COc1ccc(CCN(C)Cc2coc(-c3cc(OC)c(OC)c(OC)c3)n2)cc1OC | 9 |
| Cc1ccc(-c2nc(CNC(C)CC(C)C)co2)cc1 (centres undefined) | 4 |

| SMILES | % inhibition [%] |
| --- | --- |
| CCC(CC)N/C(=N\O)c1cccnc1Oc1ccccc1SC | 99 |
| Cc1cccc(-c2nc(Cn3cc(C=O)nc3C)co2)c1 | 1 |
| O/N=C(\NCC1CCCO1)c1ccc(Oc2cc(Cl)ccc2Cl)nc1 (centres undefined) | 34 |
| CN(Cc1coc(-c2cccc3ccccc23)n1)C(C)(C)C | 7 |
| Cc1ccc(-c2nc(CN3CCC(N4CCCCC4)CC3)co2)cc1 | 3 |
| O/N=C(\NCc1cccs1)c1ccc(Oc2c(F)c(F)cc(F)c2F)nc1 | 1 |
| Cc1ccc(/C(=N/O)N(C)Cc2ccco2)c(Oc2cccc(F)c2)n1 | 22 |
| Cc1cn(Cc2coc(-c3cccc(F)c3)n2)c(C)n1 | 5 |
| CSc1ccc(Oc2cc(/C(=N/O)NC3CCc4ccccc43)ccn2)cc1 (centres undefined) | 9 |
| COc1ccc(Oc2ncccc2/C(=N/O)NCc2ccccn2)cc1 | 2 |
| O/N=C(\NCc1cc(F)ccc1F)c1ccc(Oc2ccc(Cl)cc2)nc1 | -8 |
| Cc1ccc(/C(=N/O)N2CCCCC2)c(Oc2ccc(-n3ccnc3)cc2)n1 | 12 |
| O/N=C(/c1cccnc1Oc1ccc2ccccc2c1)N1CCC2CCCCC2C1 (centres undefined) | 100 |
| CCOC(=O)c1cn(Cc2coc(-c3ccc(OCC)cc3)n2)nc1C(F)(F)F | -15 |
| C[C@@H]1C(NCc2coc(-c3cccc4ccccc34)n2)C[C@H]2C[C@@H]1C2(C)C (some centres undefined) | 95 |
| COc1ccccc1CN/C(=N\O)c1cccnc1Oc1cccc2ccccc12 | 0 |
| Clc1ccc(-c2nc(CNC3CCN(Cc4ccccc4)CC3)co2)c(Cl)c1 | 74 |
| O/N=C(/c1ccc(Oc2c(F)c(F)cc(F)c2F)nc1)N1CCN(c2ccc(F)cc2)CC1 | 22 |
| Cc1ccc(/C(=N/O)NCC2CCCCC2)c(OCc2ccccn2)n1 | 43 |
| Cc1cc(Oc2ncccc2/C(N)=N/O)cc(C(C)C)c1 | 20 |
| CCC(CC)N/C(=N\O)c1ccc(Oc2cc(C)cc(C(C)C)c2)nc1 | -7 |
| CN(Cc1coc(-c2ccco2)n1)C1CCCCC1 | 11 |

| SMILES | % inhibition [%] |
| --- | --- |
| COCCN/C(=N\O)c1ccnc(Oc2cccc(C(C)C)c2)c1 | 4 |
| COCCCNCc1coc(-c2ccccc2)n1 | 38 |
| Cc1ccc(Oc2cc(/C(=N/O)NC3CCCC3)ccn2)c2c1CCC2 | 11 |
| Cc1cccc(-c2nc(CNC34C[C@H]5C[C@@H](C3)C[C@@H](C4)C5)co2)c1 | 35 |
| CCOC(=O)C1CCCCN1Cc1coc(-c2cccc(OCC)c2)n1 (centres undefined) | 2 |
| Cc1cccc(-c2nc(CNC(C)c3cccc4ccccc34)co2)c1 (centres undefined) | 14 |
| Cc1ccc(Oc2cc(/C(=N/O)NCc3ccccc3C)ccn2)c(C)c1 | 42 |
| O/N=C(\NCC1CCCO1)c1cccnc1Oc1c(F)c(F)cc(F)c1F (centres undefined) | 1 |
| C1=CCN(Cc2coc(-c3ccco3)n2)CC1 | 30 |
| COc1cccc(-c2nc(CN(C)CCC#N)co2)c1 | 4 |
| Cc1ccc(/C(=N/O)N2CCC(N(C)C)C2)c(Oc2cccnc2)n1 (centres undefined) | 7 |
| Cc1ccc(/C(=N/O)NCc2ccccn2)c(OCc2ccccn2)n1 | -11 |
| CCN(/C(=N\O)c1ccnc(Oc2ccc(F)c(Cl)c2)c1)C(C)C | 14 |
| CC(CCc1ccccc1)NCc1coc(-c2ccccc2Cl)n1 (centres undefined) | 8 |
| Cc1ccc(Oc2ncccc2/C(=N/O)N2CC(C)CC(C)C2)c2c1CCC2 (centres undefined) | 6 |
| C=CCc1ccc(Oc2nc(C)ccc2/C(=N/O)N2CCSCC2)c(OC)c1 | 48 |
| COc1cc(-c2nc(CNC3CCc4ccccc43)co2)cc(OC)c1OC (centres undefined) | 28 |
| CN(/C(=N\O)c1cccnc1OCc1cccc(F)c1)c1ccccc1 | 98 |
| CCC(CC)N/C(=N\O)c1ccc(Oc2ccc(C)cc2C)nc1 | 26 |
| CC(C)COc1ncccc1/C(=N/O)N1CCC(C)CC1 | -1 |
| COc1cccc(-c2nc(CNC34C[C@H]5C[C@@H](C3)C[C@@H](C4)C5)co2)c1 | 85 |
